# Source: PubChem BioAssay (NCI)
# Compounds without any hit were thinned out: in the full panel of roughly 83,000, 20% have a hit.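 Testing used 96-well plates and a 48-hour single-concentration exposure. Example: -40 means 40% of the starting cells died.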 A number with no mark means an inactive call. Calls of active or inactive are those of the source. Rule for the calls: active = growth percent below 10; inactive = the rest.
# Test system: 786-0 renal
# Experiment: NCI-60 one-dose screen, 48 h (100 = growth as untreated, 0 = no growth, -100 = all killed)
# Settings: 10 µM unless noted
row,Compound,growth
1,O=C(COc1ccc(NC(=O)Nc2ccc(Cl)c(Cl)c2)cc1)N=Nc1c(O)[nH]c2ccccc12,-71.9% (active)
2,COc1ccc(-c2nnc3ccc(N/N=C/c4ccc(O)cc4)nn23)cc1,22.9%
3,CCCSc1nc(NCCc2c[nH]c3ccccc23)c(C#N)c(-c2ccccc2)n1,74.7%
4,CSc1ccc(C(=O)Nc2ccc3nnn(/C(C#N)=C/c4ccccn4)c3c2)cc1,-90.3% (active)
5,CC(=O)OC[C@@]1(C)C2CC[C@]3(C)C(CC=C4C5CC(C)(C)CC[C@]5(C(=O)Nc5cccc(C)c5)CC[C@]43C)[C@@]2(C)C[C@@H](OC(C)=O)[C@@H]1OC(C)=O (some centres not stated),53.4%
6,CN(C)c1ccnc(CNCCSC2(c3ccccc3)c3ccccc3C=Cc3ccccc32)c1,-46.8% (active)
7,Cn1cc(-c2nnc(N)nc2-c2c[nH]c3ccc(F)cc23)c2cccnc21,47.2%
8,Clc1cccc(-c2ccc(OCCCN3CCN(c4ccncc4)CC3)cc2)c1,-79.5% (active)
9,Cc1ccccc1[C@H]1C(C(=O)c2ccc(Cl)cc2)C2(N[C@@H]1c1ccccc1)C(=O)Nc1ccc(Br)cc12 (some centres not stated),-40.5% (active)
10,CN(C)c1ccnc(CNCCSC2(c3ccc(C(F)(F)F)cc3)c3ccccc3C=Cc3ccccc32)c1,-22.4% (active)
11,O=C(c1ccc(OCCN2CCOCC2)cc1)C1[C@H](c2ccc(Cl)cc2)[C@@H](c2ccccc2)NC12C(=O)Nc1ccc(Cl)cc12 (some centres not stated),16.6%
12,COc1cc(CNC(=O)/C=C/c2ccc3c(c2)OCO3)ccc1OCc1cn(-c2ccc([N+](=O)[O-])cc2)nn1,90.6%
